Experimental data published in PubChem BioAssay (NCATS).
Records with an inconclusive call do not appear. Entries that show only a call come without a potency. Calls of active or inactive are those of the source. The call rests on the fitted dose curve; in most records, active means well fitted curve in the direction sought with a large enough effect; inconclusive means small, poorly fitted or top-dose-only effect, or another doubt; inactive means no such curve, though single readings can be large; an effect the other way counts as inactive or inconclusive.

Columns and labels:
[1] = target: Aldehyde dehydrogenase, mitochondrial (Homo sapiens) (UniProt P05091); assay: qHTS for Inhibitors of the Aldehyde Dehydrogenase Family (ALDH2) Primary screen (AID 2061308); further: nearly all actives have a fitted effect of over 55% in size
[2] = target: Retinaldehyde dehydrogenase 3 (Homo sapiens) (UniProt P47895); assay: qHTS for Inhibitors of the Aldehyde Dehydrogenase Family (ALDH1A3) Primary screen (AID 2061315)
[3] = target: Aldehyde dehydrogenase 1A1 (Homo sapiens) (UniProt P00352); assay: qHTS for Inhibitors of the Aldehyde Dehydrogenase Family (ALDH1A1) Confirmatory screens (AID 2061316); further: nearly all actives have a fitted effect of over 65% in size; further: potency means the concentration at half of the fitted maximal effect

| Structure (SMILES) | Potency [1] | Potency [2] | Potency [3] |
| --- | --- | --- | --- |
| O=C1CCCC2=C1C(c1[nH]ncc1Cl)NC(=NCc1ccccc1)N2 (stereo unspecified) | inactive | inactive | – |
| COC(=O)c1ccccc1-c1ccc(/C=c2\sc3nc4cc(Br)cnc4n3c2=O)o1 | inactive | inactive | 11.3 µM (active) |
| O=C(O)c1ccc(O)c2ncc(NC3CCNCC3)cc12 | inactive | inactive | – |
| Cc1ccc(N[S+](=O)([O-])c2cc3c(cc2NC2CC2)NC(=O)CC3)cc1C | inactive | inactive | 28.3 µM (active) |
| COc1ccc(NC(=O)c2[nH]c(C)c(C(C)=O)c2C)cc1S(=O)(=O)Nc1ccc(C#N)cc1 | inactive | inactive | 11.3 µM (active) |
| O=S(=O)(c1ccc2c(c1)OCCO2)N1CCN(S(=O)(=O)c2cc(F)c(F)cc2F)CC1 | inactive | inactive | – |
| CCN1CCCC1Cn1c(-c2ccccc2)nc2c(N(CCOC)CCOC)nc(C)nc21 (stereo unspecified) | inactive | inactive | – |
| Cc1csc(CNc2ncnc3ccc(-c4ccoc4)cc23)c1 | inactive | inactive | – |
| Cc1cc(C)nc(NC(=S)N2CCN(c3ccc4ncccc4c3[N+](=O)[O-])CC2)c1 | inactive | inactive | – |
| CC(C)c1cc2c(s1)c1cnn(Cc3ccccc3F)c(=O)c1n2C | inactive | inactive | – |
| CC(=O)Nc1sc2c(c1-c1nc3ccccc3s1)CC(C)NC2 (stereo unspecified) | inactive | inactive | – |
| O=C1CCCC2=C1C(c1ncccc1Br)N=C(Nc1nc3ccccc3o1)N2 (stereo unspecified) | inactive | inactive | – |
| Fc1ccc(Nc2nc(-c3ccncc3)nc3ccccc23)cc1F | inactive | inactive | – |
| Cc1ccc(CNc2ncnc3ccc(-c4sc(C)nc4C)cc23)o1 | inactive | inactive | 15.9 µM (active) |
| O=c1c2ccccc2nc2sc(Nc3ccc4c(c3)OCO4)nn12 | inactive | inactive | 5.04 µM (active) |
| CCC(=O)Nc1ccc(OCc2cc(C3Nc4ccccc4C(=O)N3Cc3ccccc3)ccc2OC)cc1 (stereo unspecified) | inactive | inactive | inactive |
| Cc1c(P(=S)(c2ccccc2)c2ccccc2)[n+]2ccccc2n1CCc1ccccc1 | inactive | inactive | – |

| Structure (SMILES) | Potency [1] | Potency [2] | Potency [3] |
| --- | --- | --- | --- |
| NC(=O)C1CCN(c2ncc(Br)s2)CC1 | inactive | inactive | 4.49 µM (active) |
| O=C(Nc1cncnc1)c1cccs1 | inactive | inactive | – |
| O=S(=O)(c1ccc2c(c1)OCCO2)N1CCN(S(=O)(=O)c2c(F)cc(F)cc2F)CC1 | inactive | inactive | – |
| CN1CCN(C(=O)c2ccc(-c3cnc4c(O)ccc(C(=O)O)c4c3)cc2)CC1 | inactive | inactive | inactive |
| Cc1cc(C)nc(NC(=S)N2CCN(c3cc(Cl)cc(Cl)n3)CC2)c1 | inactive | inactive | 3.57 µM (active) |
| Cc1cccc(C(=O)NC2CCN(C#N)CC2)c1 | inactive | inactive | – |
| N[C@H](C(=O)Nc1ccc(Cl)cc1C(=O)c1ccc[nH]1)c1ccccc1 | inactive | inactive | – |
| Cc1ccc(CNc2ccccc2C(=O)Nc2nc(-c3ccccc3)cs2)cc1 | inactive | inactive | 22.5 µM (active) |
| Cn1nnnc1Sc1ncnc2scc(-c3cccc4c3sc3ccccc34)c12 | inactive | inactive | – |
| CC(=O)Nc1sc2c(c1-c1ccc(Cl)cc1)CCNC2 | inactive | inactive | – |
| N#Cc1nc(NCCCCO)nc(Nc2ccccc2)n1 | inactive | inactive | – |
| Cn1nnnc1Sc1ncnc2scc(-c3cccc(N)c3)c12 | inactive | inactive | 22.5 µM (active) |
| CCN(CC)c1ccc(NC(=O)CN(C)Cc2c(O)ccc3ccccc23)cc1 | inactive | inactive | – |
| COc1ccc(C(=O)O)cc1COc1ccc(NC(C)=O)cc1 | inactive | inactive | – |
| CCOC(=O)c1ccc(-c2ccc3ncnc(NCc4ncc[nH]4)c3c2)o1 | inactive | inactive | – |
| O=C1Nc2ccccc2/C1=C/c1cc(Cl)c(O)c(Cl)c1 | inactive | inactive | 17.9 µM (active) |
| O=C1Nc2ccccc2C12CC2c1cc(Cl)c(O)c(Cl)c1 (stereo unspecified) | inactive | inactive | inactive |
